Compounds with a hit are over-represented: about 7% of the library has one in this group of screens.
USP28 inh: inhibitors of human USP28 deubiquitinase; AID 1645857, 2021; inhibition, % at 25 µM; hit rate 3% among 47,000; purified USP28, Ub-rhodamine cleavage fluorescence, 30 min; Ubiquitin carboxyl-terminal hydrolase 28 (Homo sapiens), Q96RU2
Target sequence (Q96RU2 whole entry, looked up): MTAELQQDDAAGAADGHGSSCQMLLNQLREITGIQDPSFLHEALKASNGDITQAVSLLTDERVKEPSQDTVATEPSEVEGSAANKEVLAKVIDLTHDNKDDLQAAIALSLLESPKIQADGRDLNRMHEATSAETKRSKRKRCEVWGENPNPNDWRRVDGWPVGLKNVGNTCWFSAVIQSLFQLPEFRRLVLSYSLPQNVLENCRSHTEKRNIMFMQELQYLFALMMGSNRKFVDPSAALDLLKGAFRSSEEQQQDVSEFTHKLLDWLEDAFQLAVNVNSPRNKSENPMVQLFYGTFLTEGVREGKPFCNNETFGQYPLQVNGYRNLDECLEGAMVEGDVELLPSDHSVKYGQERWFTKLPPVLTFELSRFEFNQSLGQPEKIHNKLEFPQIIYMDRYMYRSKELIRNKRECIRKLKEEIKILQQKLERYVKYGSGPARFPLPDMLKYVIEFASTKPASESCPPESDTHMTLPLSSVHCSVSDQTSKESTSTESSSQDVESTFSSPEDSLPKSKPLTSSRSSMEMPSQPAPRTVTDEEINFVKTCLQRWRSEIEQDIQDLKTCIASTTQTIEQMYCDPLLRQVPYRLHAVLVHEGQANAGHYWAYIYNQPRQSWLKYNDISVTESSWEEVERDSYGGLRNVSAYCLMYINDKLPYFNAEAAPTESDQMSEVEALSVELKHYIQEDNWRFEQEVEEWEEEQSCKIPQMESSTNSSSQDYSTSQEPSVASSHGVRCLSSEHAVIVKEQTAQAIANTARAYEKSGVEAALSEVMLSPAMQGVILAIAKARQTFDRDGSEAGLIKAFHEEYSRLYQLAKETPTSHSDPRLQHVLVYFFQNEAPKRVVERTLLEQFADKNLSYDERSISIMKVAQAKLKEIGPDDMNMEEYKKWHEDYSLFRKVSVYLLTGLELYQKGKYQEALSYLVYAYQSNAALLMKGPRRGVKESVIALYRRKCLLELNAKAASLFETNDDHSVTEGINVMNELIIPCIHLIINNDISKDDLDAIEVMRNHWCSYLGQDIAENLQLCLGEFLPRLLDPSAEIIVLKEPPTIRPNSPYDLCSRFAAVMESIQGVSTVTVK
USP30 block: inhibitors of human USP30 deubiquitinase; Ubiquitin carboxyl-terminal hydrolase 30 (Homo sapiens), Q70CQ3; purified USP30, Ub-rhodamine cleavage fluorescence; hit rate 5.3% among 47,000; inhibition, % at 25 µM
Hits are given with their value; 0 = inactive. No stated cut-off is given here; in the data, active means inhibition above about 30%; inactive means the rest.

SMILES	USP28 inh	USP30 block
CCN1CCN(C(=O)c2cc(-c3ccccc3)cn2C)CC1	0	0
COc1ccc(CCN2COc3c(cc(Cl)c4cccnc34)C2)cc1OC	0	49
COc1ccc(OC)c(NC(=O)CN2CCC(c3nc4ccccc4[nH]3)CC2)c1	0	0
COc1cc(OC)cc(-n2c(=O)c3sccc3n(CC(=O)Nc3ccc(C)cc3)c2=O)c1	0	0
O=C(Nc1ccc(-n2ccc(C(F)(F)F)n2)cc1)Nc1ccc2c(c1)CCO2	41	32
Cc1nc(NCc2ccco2)nc2c1COCC21CCN(C(=O)NC(C)C)C1 (stereo not given)	0	0
CSCCC(NC(=O)c1sccc1C)c1nnc2ccccn12 (stereo not given)	0	40.6
COc1cc([C@@H]2c3c(C)nn(C)c3NC(=O)[C@H]2NC(=O)c2ccc(Cl)cc2)cc2c1OCCO2	0	0
O=C(NCc1ccc(Cl)cc1)c1cccc(N2C(=O)CCS2(=O)=O)c1	0	0
COc1ccc(CCNC(=O)c2ccc(Cn3c(=O)c4ccccc4n(Cc4cc(=O)n5ccccc5n4)c3=O)cc2)cc1OC	0	50
COCCOc1ccc(C(=O)N[C@H](C)c2nc3cc(-c4ccccc4F)ncn3n2)cc1	0	0
CCOc1ccc(CCNC(=O)c2cccc3c2C(=O)N(CCOC)C3)cc1OCC	53	0
Cc1ccc2c(Nc3ccc(CC(=O)O)cc3)c(C(=O)N3CCOCC3)cnc2n1	0	0
Cc1ccc(CNC(=O)C2CC(=O)N(c3ccc(OCC(=O)Nc4ccc(C)cc4C)cc3)C2)cc1 (stereo not given)	0	0
CCOC(=O)c1ccc(NC(=O)CSc2nnc(CNC(=O)c3ccccc3F)o2)cc1	0	0
COc1cccc(CNC(=O)Cn2c(N3CCCC3)nc(C)cc2=O)c1	0	0
O=c1c(S(=O)(=O)N2CCCCCC2)cccn1Cc1ccccc1	0	0
Cc1ccsc1C(=O)N1C[C@H](OCc2cccnc2)[C@H]2COC[C@H]21	0	0
COc1ccc(CCNC(=O)Cn2c(=O)n(-c3ccc(CC(=O)NC4CCCC4)cc3)c(=O)c3ccccc32)cc1OC	0	0
COc1ccc(NC(=O)C2C3C=CC4(O3)C2C(=O)N(Cc2ccccc2)C4C(=O)NC2CCCCC2)cc1 (stereo not given)	0	39.5
Cc1ccc(-c2noc(CN(C(=O)Cc3ccc([N+](=O)[O-])cc3)C(C)C)n2)cc1	0	0
Cc1ccc(COc2cc(C(=O)NCC3CCCO3)c3ccccc3n2)cc1 (stereo not given)	0	46
Cc1c(C(C)OC(=O)c2ccc(F)cc2)sc2ncnn12 (stereo not given)	0	32
Cc1cc(C)cc(S(=O)(=O)N2CCN=C2N2CCN(C)CC2)c1	0	0
O=C(NCc1cccnc1)[C@H]1CC[C@@H]2[C@@H](CCN2Cc2ccoc2)O1	0	0
SMILES	USP28 inh	USP30 block
COc1ccc(NC(=O)C2=C(C)Nc3ncnn3C2c2cccc(OCc3ccccc3)c2)c(OC)c1 (stereo not given)	0	0
O=C(OCc1ccc([N+](=O)[O-])cc1)C1CCN(S(=O)(=O)c2cccc3cccnc23)CC1	0	43.6
Cc1ccn2cc(-c3ccc(NC(=O)Cc4ccccc4)cc3)nc2n1	0	0
CC(=O)Nc1ccc(-n2cnc(C(=O)NCc3ccc(F)cc3)c2)nc1	0	0
Cc1cccc(CNC(=O)c2cccc(-c3cnc(N4CCCC4)nc3)c2)c1	0	0
O=C1CC(C(=O)Nc2ccccc2)n2nc(-c3ccccc3)cc2N1 (stereo not given)	0	34
O=C(CSc1nnc(Cc2ccccc2)n1C1CCCCC1)Nc1ccccc1Cl	0	0
Cc1nn(-c2cc(N3CCCCC3)ncn2)c(C)c1CCC(=O)NCc1ccccc1	0	0
O=C(Cc1ccc(-c2ccccc2)cc1)Nc1ccc(F)cc1	0	0
CC(C)c1nc2sc3c(NCCN4CCOCC4)ncnc3c2c2c1CCC2	35	0
Cc1ccc(NC(=O)Cn2c(-n3nc(C)cc3C)nc3c(c2=O)CCCC3)c(C)c1	0	31
O=C1NCCNC(=O)C2(C/C=C/COc3ccccc31)CCCN(Cc1ccccn1)C2 (stereo not given)	0	0
CNC(=O)c1cnc2n1CCN(C(=O)c1ccc3ccccc3n1)C2	0	0
COCCNC(=O)c1ccn(-c2ccc3ccc(-c4cnn(C)c4)cn23)n1	0	0
Cc1cc(=O)sc2c1c(C)nn2-c1ccccc1	30.1	0
COc1ccccc1NC(=O)C(C)OC(=O)c1ccc(C)c(S(=O)(=O)Nc2ccc(C)cc2)c1 (stereo not given)	0	0
O=C(NCCc1nc2ccccc2n1CCCOc1ccccc1Cl)C1CCCCC1	0	79.1
CC(C)(Oc1ccc(Cl)cc1)C(=O)NCc1nnnn1-c1ccc(F)cc1	30.7	0
COc1cccc(NC(=O)C2C3C=CC4(O3)C2C(=O)N(CCc2ccccc2Cl)C4C(=O)NC2CCCCC2)c1 (stereo not given)	0	38.7
Cc1ccc(S(=O)(=O)N2CCC(C(=O)OCC(=O)Nc3ccc4c(c3)CCC4)CC2)cc1C	0	0
COC(=O)c1ccc(NC(=O)C[n+]2cc(-c3ccc(Cl)cc3)n3c2CCC3)cc1	0	0
O=C(Cc1ccccc1O)N1CCc2nc3ccccc3c(=O)n2CC1	0	0
Cc1nc(C)c(CN2CCC(C(=O)Nc3ccc(Oc4ccccc4F)cc3)CC2)nc1C	0	0
O=C(NC1CC1)c1ccc(C2Nc3ccccc3S(=O)(=O)N2)cc1 (stereo not given)	0	0
COc1ccccc1/C=C(\C(=O)N1CCN(Cc2ccccc2)CC1)c1ccccc1	0	39.9
SMILES	USP28 inh	USP30 block
Cc1ccc(NC(=O)COC(=O)C(c2ccccc2)c2ccccc2)cc1C	0	0
COc1ccc(CCNC(=O)CCCCn2c(=O)c3ccccc3n(Cc3cccc(Cl)c3)c2=O)cc1OC	0	53
COc1cccc(C(=O)Nc2ccc(SC(C(=O)Nc3ccccc3)c3ccccc3)cc2)c1 (stereo not given)	0	0
CCN1CCN(C(=O)CCCN(c2ccccc2)S(C)(=O)=O)CC1	0	35
Cc1ccc2nc(NC(=O)c3ccccc3Cl)[nH]c(=O)c2c1	0	0
CC(=O)c1ccc(NC(=O)Cn2nc(-c3ccccc3)cc(NC(=O)C(C)C)c2=O)cc1	0	0
COc1ccc(-n2cc(-c3ccccc3)c3c(NC4CC4)ncnc32)cc1	0	0
O=C(NCCN1CCOCC1)C1CCCN(S(=O)(=O)N2CCCCCC2)C1 (stereo not given)	0	0
COc1ccc(CCNC(=O)CCCn2c(SCC(=O)NCc3ccco3)nc3ccccc3c2=O)cc1OC	0	41
Fc1ccccc1CN1CCC(c2cc(-c3cccc4ccccc34)n[nH]2)CC1	0	0
Cc1cccc2nc(-c3cccnc3)c(NC3CCCC3)n12	43.4	0
Cc1ccc(CNC(=O)c2cc(OCc3ccccc3)nc3ccccc23)cc1	0	0
CC(NC(=O)CSc1nnc2n(-c3ccccc3)c(=O)c3ccccc3n12)c1ccccc1 (stereo not given)	0	48.1
Cn1cncc1-c1cncc(CC2CCN(C(=O)c3ccncc3)CC2)n1	0	0
Cc1noc2ncc(-c3nnc(Cc4ccccc4F)o3)cc12	0	0
Cc1cccc(OCC(=O)Nc2ccc3c(c2)Sc2ncccc2C(=O)N3C)c1	0	0
Cn1c(CN2CCOCC2)nnc1SCc1ccc(F)cc1	0	0
CSCCC(NC(=O)c1cccs1)c1nnc2ccccn12 (stereo not given)	0	0

From PubChem
